PubChem BioAssay AID1259415 (National Center for Advancing Translational Sciences (NCATS), 2018)
Among all 410,000 compounds or so, about 18,000 (4.4%) were called active. Inconclusive results (about 7%) are left out. Shown is part of a subset that was picked to be rich in actives. Unmarked numbers belong to inactive results. Rule as the data show it: active = activity change below about -60%; inconclusive = no clear call, values can overlap the other calls; inactive = above about -39%.

Test: qHTS Assay for inhibitors of the human cytomegalovirus (HCMV)
Conditions: HFF cells, HCMV-luciferase reporter, 72 h; at 57.5 µM; active compounds read low
How it was run: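 Human foreskin fibroblasts infected with luciferase-reporter HCMV at MOI 1 PFU/cell, compounds at two doses. Luciferase measured 72 h post infection; normalized to buffer-only basal and Salinomycin (10uM) controls.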
% is scaled to controls: 0 for no effect and ±100 for the full control effect.

Compared with `O=C1N=C(N2CCOCC2)CS1`, `CCc1cccc(NC(=O)c2cnc(N3CCOCC3)c3ccccc23)c1` is higher in activity change, negative = inhibition: -12.8% for the first, 10.1% for the second.

Going from `CC1CCN(C2=NC(=O)/C(=C/c3cn[nH]c3-c3ccccc3)S2)CC1` to `CC(=O)c1cc(-c2ccccc2)[nH]c1N1CCCC1`, the activity change, negative = inhibition rises from -1.68% to 30.4%.

Compared with `COc1ccc(C2CC(=O)N(Cc3ccccc3C)c3c2c(C)nn3-c2nc(C)cc(C)n2)c(OC)c1` (stereo not given), `COc1ccc(-c2nc(Cn3c(=O)cc(C)c4c(C)nn(-c5ccccc5)c43)c(C)o2)c(OC)c1` is higher in activity change, negative = inhibition: -22.9% for the first, -2.37% for the second.

First: O=C(COc1ccc(Cl)cc1)Nc1ccc(-c2nc3cc(Cl)ccc3o2)c(O)c1
Second: CCCC(=O)Nc1ccc2oc(-c3ccc(O)c(Br)c3)nc2c1
The activity change, negative = inhibition of the first is lower: 71.6% for the first, 94.7% for the second.

First: O=C(Cn1cnc2ccccc2c1=O)Nc1cccc(S(=O)(=O)N2CCCCC2)c1
Second: CCOc1ccccc1NC(=O)CN1CCN(S(=O)(=O)c2ccc(Br)cc2)CC1
The activity change, negative = inhibition of the first is higher: 0% for the first, -1.48% for the second.

Compared with `CCC(C)c1ccccc1NC(=O)CN(C)CC(=O)Nc1ccccc1SC` (stereo not given), `CSc1ccccc1NC(=O)CN(C)CC(=O)Nc1ccc(Cl)cc1[N+](=O)[O-]` is higher in activity change, negative = inhibition: -37.9% for the first, -26.6% for the second.

First: O=C(Cn1c(=O)n(Cc2cccs2)c(=O)c2cccnc21)Nc1ccc(F)cc1
Second: Cc1nn(C(C)C(=O)Nc2ccc(C(C)C)cc2)c(=O)c2c1sc1ccccc12 (stereo not given)
The activity change, negative = inhibition of the first is higher: -5.11% for the first, -9.99% for the second.

First: COc1ccc(CCNC(=O)c2cc(=O)c3c(C)cc(C)cc3o2)cc1OC
Second: COc1ccc(CCNC(=O)c2ccc3c(c2)nc(C)n3-c2ccc(Br)cc2)cc1OC
The activity change, negative = inhibition of the first is higher: -6.54% for the first, -16.1% for the second.

First: COc1cccc(-n2cc(C(=O)NCc3cccc(Cl)c3)c3ccccc3c2=O)c1
Second: Clc1cccc(-n2ncc3c(NCCc4ccccc4)ncnc32)c1
The activity change, negative = inhibition of the first is lower: -23.6% for the first, 41.5% for the second.

Going from `CCC1CN(S(=O)(=O)c2cc(-c3cc(C)no3)ccc2C)c2cc(C)ccc2O1` (stereo not given) to `CCN(CC)c1ccc(NS(=O)(=O)c2cc(-c3cc(C)no3)ccc2C)c(C)c1`, the activity change, negative = inhibition rises from -36.6% to 0%.

First: C[C@@H]1NS(=O)(=O)c2cc(Cl)ccc2O[C@@H]1c1ccccc1
Second: COc1ccccc1Nc1nc(N)nc(N)c1S(=O)(=O)c1ccccc1
The activity change, negative = inhibition of the first is lower: -16.5% for the first, 21.5% for the second.

Going from `COc1ccc(CCn2cc3c(c2-c2ccc(Br)cc2)c(=O)n(C)c(=O)n3C)cc1OC` to `CCOc1ccc(N(C)S(=O)(=O)c2cc(-c3cnc(C)o3)ccc2OC)cc1`, the activity change, negative = inhibition falls from 15.4% to -20.5%.

First: COc1ccc(S(=O)(=O)NCc2cccn2Cc2cccc(C)c2)cc1
Second: COc1ccc(CCNS(=O)(=O)c2cccc([N+](=O)[O-])c2)cc1
The activity change, negative = inhibition of the first is lower: -4.02% for the first, -2.78% for the second.

Compared with `COc1ccccc1NC(=O)C1CCCN1S(=O)(=O)c1ccc(Cl)cc1` (stereo not given), `CC(C)c1ccc(NC(=O)c2cc(S(=O)(=O)N3CCc4ccccc4C3)ccc2F)cc1` is higher in activity change, negative = inhibition: 0.0905% for the first, 3.74% for the second.

Going from `CC(=NNC(N)=O)c1ccc(Cl)c(-n2cccc2)c1` to `Cc1nc2ccc(S(=O)(=O)NC(C(=O)NCc3ccccc3Cl)C(C)C)cc2s1` (stereo not given), the activity change, negative = inhibition falls from 25.6% to -12.9%.

Compared with `Cc1cccc2c(=O)cc(CSc3ccccc3NC(=O)C(C)C)[nH]c12`, `Cc1ccc2cccc(NC(=O)C(C)Oc3ccc(C)c(C)c3)c2n1` (stereo not given) is lower in activity change, negative = inhibition: 45.6% for the first, -3.68% for the second.

First: COCCCNC(=O)c1ccc(NC(=O)c2nsc3ccccc23)cc1
Second: O=C(NCCCc1ccccc1)C(=O)c1c[nH]c2ccccc12
The activity change, negative = inhibition of the first is higher: 114% for the first, 21.3% for the second.

Compared with `COc1ccccc1OCc1ccc(C(=O)NC(C)c2ccccc2)o1` (stereo not given), `Cc1cccc(NC(=O)c2ccc(COc3ccccc3[N+](=O)[O-])o2)n1` is lower in activity change, negative = inhibition: 26.2% for the first, -4.62% for the second.

Going from `COc1ccc(N(CC(=O)NCCc2ccc(Cl)cc2)S(=O)(=O)c2c(C)nn(C)c2C)cc1` to `COc1ccc(N(CC(=O)Nc2ccc(F)c(F)c2)S(=O)(=O)c2c(C)[nH]c(=O)[nH]c2=O)cc1`, the activity change, negative = inhibition rises from -14.4% to 0%.

First: Cc1ccc(S(=O)(=O)NCc2nc3nc(C)cc(C)n3n2)cc1
Second: Cc1ccc(C)c(Cn2c(C)c(CNCc3ccc(F)cc3)c(C(=O)O)c2C)c1
The activity change, negative = inhibition of the first is lower: 14.6% for the first, 18.1% for the second.

Compared with `Cc1ccc(-c2nn3c(=O)cc(CN4CCN(C(=O)Nc5cccc(C(F)(F)F)c5)CC4)nc3s2)cc1`, `COc1cccc(NC(=O)C2CCN(c3cc(C)nc4c(-c5ccc(Cl)cc5)c(C)nn34)CC2)c1` is lower in activity change, negative = inhibition: 10.5% for the first, -5.4% for the second.

Compared with `CCOC(=O)C1CCN(c2csc3ccc(C)cc3c2=O)CC1`, `CCOC(=O)c1ccc(NC(=O)c2csc3c2CCCCC3)cc1` is higher in activity change, negative = inhibition: -4.71% for the first, 26.3% for the second.

Going from `Cn1c(COc2ccccc2C(C)(C)C)nc2ccccc21` to `COc1cccc(C(O)Cc2nc3ccccc3n2C)c1OC` (stereo not given), the activity change, negative = inhibition rises from -14.6% to 34.8%.

First: Nn1c(SCC(=O)NC2CCCc3ccccc32)nnc1C1CC1 (stereo not given)
Second: COc1ccc(NC(=O)CN2C(=O)C(c3ccccc3)=NC23CCCCCC3)cc1OC
The activity change, negative = inhibition of the first is higher: 40.9% for the first, -13.9% for the second.

First: CC(C)N(Cc1ccccc1)C(=O)COC(=O)c1ccccc1SCC(=O)N1CCCC1
Second: CC1=C(C(=O)OCC(C)C)C(c2ccc(OCc3ccccc3)cc2)N2C(=O)CCSC2=N1 (stereo not given)
The activity change, negative = inhibition of the first is lower: -8.52% for the first, 14.9% for the second.

Compared with `O=C(CC1C(=O)NCCN1Cc1ccc(-c2ccccc2)cc1)NCc1ccncc1` (stereo not given), `CC(C)c1nc(CNC(=O)CC2C(=O)NCCN2Cc2cccc(F)c2F)cs1` (stereo not given) is higher in activity change, negative = inhibition: 11.9% for the first, 12.4% for the second.

Going from `CCOc1ccc(N2CC(C)Cn3c2nc2c3c(=O)n(Cc3c(F)cccc3Cl)c(=O)n2C)cc1` (stereo not given) to `CCCOc1ccc(C2c3c(-c4ccccc4O)n[nH]c3C(=O)N2Cc2cccnc2)cc1` (stereo not given), the activity change, negative = inhibition rises from -9.51% to 8.52%.

Compared with `O=C(NC1CC(=O)N(c2ccc(F)cc2)C1)C1CCCCC1` (stereo not given), `CC1CCCCN1Cc1c(O)ccc2c(=O)c(-c3cccc(Cl)c3)c(C(F)(F)F)oc12` (stereo not given) is lower in activity change, negative = inhibition: 31.9% for the first, 11.3% for the second.

Going from `Cc1ccc(C)c(N2CCN(C(c3ccccc3)c3nnc(-c4ccccc4)o3)CC2)c1` (stereo not given) to `COc1cc2nc(NCC(C)c3ccccc3)n3nc(-c4ccccc4)nc3c2cc1OC` (stereo not given), the activity change, negative = inhibition falls from 20.2% to 5.32%.

Compared with `O=C(NN1C(=O)C2C3C=CC(C4CC34)C2C1=O)c1ccc(Cl)cc1` (stereo not given), `O=C(NN1C(=O)C2C3C=CC(O3)C2C1=O)c1ccncc1` (stereo not given) is lower in activity change, negative = inhibition: 11.6% for the first, -8.47% for the second.

Going from `Cc1ccc(C2c3[nH]c4ccccc4c3CCN2C(=O)c2cccc(C)c2)cc1` (stereo not given) to `Cc1ccc(-c2cc(=O)c3ccc(F)cc3[nH]2)cc1`, the activity change, negative = inhibition rises from -22.4% to 3.06%.

First: C=CCOc1cccc(CNCc2cccnc2)c1
Second: c1cncc(CNC2=NCCC2)c1
The activity change, negative = inhibition of the first is lower: 21.4% for the first, 46.1% for the second.

Going from `CC(C)CNc1ncnc2c1cnn2Cc1ccc(Cl)cc1` to `COc1ccccc1Nc1ncc(C(C)=O)c(C)n1`, the activity change, negative = inhibition rises from -30.5% to 16.2%.

Going from `C=CCNC(=O)c1cc2nc(C3CC3)cc(C(F)F)n2n1` to `CCc1ccc(NC(=O)CN2C(=O)C(c3ccccc3)=NC23CCCCCC3)cc1`, the activity change, negative = inhibition falls from 37.6% to 16.1%.

Going from `COc1ccccc1CNC(=O)COC(=O)c1sc(C)nc1C` to `COc1ccccc1-c1n[nH]nc1C1=CC(=O)CC(C)(C)C1`, the activity change, negative = inhibition falls from -2.84% to -4.89%.

Compared with `O=C(Nc1ccc(-c2nc3cc(NC(=O)c4ccccc4Cl)ccc3o2)cc1)c1ccccc1Cl`, `COc1ccc(NC(=O)Cn2cc(C(=O)c3ccncc3)c(=O)c3cc(C)ccc32)cc1Cl` is higher in activity change, negative = inhibition: -35.6% for the first, -8.82% for the second.

Compared with `CC1(C)CC(=O)C=C(c2ccc(Cl)c(C(F)(F)F)c2)C1`, `O=C(CCc1c[nH]c2ccccc12)NCCOc1ccccc1` is higher in activity change, negative = inhibition: -4.75% for the first, -2.62% for the second.

With `O=C1N=C(N2CCOCC2)S/C1=C\C=C/c1ccccc1` the activity change, negative = inhibition was -102% (active).
In the case of `CSc1ccccc1NC(=O)CN(C)CC(=O)Nc1cccc(Br)c1`, the activity change, negative = inhibition is reported as -99.6% (active).
In the case of `Cc1ccc2c(c1)N(S(=O)(=O)c1cc(-c3cc(C)no3)ccc1C)CCO2`, the activity change, negative = inhibition is reported as -81.3% (active).
For `COc1ccccc1NC1=NC(c2ccc(Cl)cc2)N=C(N)N1` (stereo not given), the activity change, negative = inhibition was -75.4% (active).
For `CCCc1ccc(OCc2ccc(C(=O)N/N=C/c3cccc([N+](=O)[O-])c3)o2)c(OC)c1`, the activity change, negative = inhibition was -67.9% (active).
With `CC(NCc1nc2ccccc2n1C)C12CC3CC(CC(C3)C1)C2` (stereo not given) the activity change, negative = inhibition was -65.6% (active).
In the case of `COc1ccc(CN2CCNC(=O)C2CC(=O)NCc2cn[nH]c2-c2ccccc2)c(F)c1` (stereo not given), the activity change, negative = inhibition is reported as -65.5% (active).
In the case of `COc1ccc(C(=O)NN2C(=O)C3C(c4ccccc4)C=CC(c4ccccc4)C3C2=O)cc1` (stereo not given), the activity change, negative = inhibition is reported as -63% (active).
With `Brc1ccc2ncnc(NCc3cccnc3)c2c1` the activity change, negative = inhibition was -65.9% (active).
With `C=CCNc1ncnc2ccc(Br)cc12` the activity change, negative = inhibition was -60.6% (active).
With `Clc1ccc(Cn2ncc3c(NCc4cccnc4)ncnc32)cc1` the activity change, negative = inhibition was -72.2% (active).
For `CC1CCC2(CC1)N=C(c1ccccc1)C(=O)N2CC(=O)Nc1ccc(F)c(Cl)c1` (stereo not given), the activity change, negative = inhibition was -96% (active).
With `O=c1cc(-c2ccccc2)[nH]c2cc(F)ccc12` the activity change, negative = inhibition was -67.4% (active).
In the case of `COc1cccc2sc(Nc3nc(C)c(C(C)=O)s3)nc12`, the activity change, negative = inhibition is reported as -77% (active).
With `CC1(C)CC(=O)C=C(c2ccc3ncccc3c2)C1` the activity change, negative = inhibition was -83.3% (active).
With `N#C/C(=C/c1ccc(N2CCCCC2)o1)C(=O)NCCc1c[nH]c2ccccc12` the activity change, negative = inhibition was -60.4% (active).
